# Data published in paper doi:10.1101/2024.03.05.583629.
# Biological target: pT7_6His-AlfaTag-ZIF268 (human, UniProt P18146 335-423)
# Test: PADIT-seq
# Conditions: dsDNA, one strand shown
row,Sequence,binding signal
1,CTCGAGGATATCAAGATCTGGCCTCGGCCGCACACGCGGAACCTCTAGCTAGCCGACTCACTATAGGGATAATCGCCCTGAGCAAAGACC,0.422 ± 0.0927 log2FC
2,CTCGAGGATATCAAGATCTGGCCTCGGCGCGCCACGCGGAACCTCTAGCTAGCCGACTCACTATAGGGATAATCGCCCTGAGCAAAGACC,0.0182 ± 0.0932 log2FC
3,CTCGAGGATATCAAGATCTGGCCTCGGCGCGTGGGATGGAACCTCTAGCTAGCCGACTCACTATAGGGATAATCGCCCTGAGCAAAGACC,2.17 ± 0.107 log2FC
4,CTCGAGGATATCAAGATCTGGCCTCGGCGCGTCGGCGGGAACCTCTAGCTAGCCGACTCACTATAGGGATAATCGCCCTGAGCAAAGACC,0.627 ± 0.116 log2FC
5,CTCGAGGATATCAAGATCTGGCCTCGGCCGCCAACGCGGAACCTCTAGCTAGCCGACTCACTATAGGGATAATCGCCCTGAGCAAAGACC,0.204 ± 0.0826 log2FC
6,CTCGAGGATATCAAGATCTGGCCTCGGCGCGTGGTTCGGAACCTCTAGCTAGCCGACTCACTATAGGGATAATCGCCCTGAGCAAAGACC,0.121 ± 0.0856 log2FC
7,CTCGAGGATATCAAGATCTGGCCTCGGCGCGAGCGCGGGAACCTCTAGCTAGCCGACTCACTATAGGGATAATCGCCCTGAGCAAAGACC,0.0892 ± 0.102 log2FC
8,CTCGAGGATATCAAGATCTGGCCTCGGCAGATGGGCGGGAACCTCTAGCTAGCCGACTCACTATAGGGATAATCGCCCTGAGCAAAGACC,0.0303 ± 0.101 log2FC
9,CTCGAGGATATCAAGATCTGGCCTCGGCGCGTGGGCTGGAACCTCTAGCTAGCCGACTCACTATAGGGATAATCGCCCTGAGCAAAGACC,2.62 ± 0.0973 log2FC
10,CTCGAGGATATCAAGATCTGGCCTCGGCCGCGGTCGCGGAACCTCTAGCTAGCCGACTCACTATAGGGATAATCGCCCTGAGCAAAGACC,0.00429 ± 0.0911 log2FC
